Experimental data published in PubChem BioAssay (Tox21).
Several values for one entry are separate records, joined by “and”; a condition that tells them apart may be missing. Equal entries are not always repeated. Results filed as inconclusive are left out. Where a call stands in place of a potency, no number is given. Unmarked numbers belong to inactive results. Activity calls are given as the source filed them. Calls come from the whole dose curve; as a rule, active = well fitted curve in the direction sought with a large enough effect in the repeat runs; inconclusive = weak or mixed curves; inactive = no such curve, though single readings can be large; an effect the other way counts as inactive or inconclusive.

Experiments:
[1] = qHTS RealTime-Glo MT Cell Viability Assay in HepG2 cells - 40 hour (AID 1224870); note: nearly all actives have a fitted effect of over 50% in size; note: potency is the fitted concentration of half-maximal effect
Summary of the method: (§1)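 Real-time viability: cells seeded at 600 per well together with NanoLuc and cell-permeant prosubstrate, compounds added after 5 h incubation. Luminescence tracked at 0, 8, 16, 24, 32 and 40 h of exposure.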

[2] = qHTS RealTime-Glo MT Cell Viability Assay in HepG2 cells - 8 hour (AID 1224873); note: nearly all actives have a fitted effect of over 55% in size; note: potency is the fitted concentration of half-maximal effect
Summary of the method: as §1

[3] = A CellTox Green Cytotoxicity Assay to monitor cytotoxicity in HEK293 cells - 24 hour (AID 1224875); note: nearly all actives have a fitted effect of over 45% in size; note: potency is the fitted concentration of half-maximal effect
Summary of the method: (§2)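 Read-out: fluorescence of a cell-impermeant cyanine dye staining DNA of dead cells, proportional to cytotoxicity. HEK293, 600 cells/well with reagent, compound (23 nL DMSO) added after 5 h; reads at 0, 8, 16, 24, 32, 40 h.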

[4] = qHTS RealTime-Glo MT Cell Viability Assay in HepG2 cells - 32 hour (AID 1224877); note: nearly all actives have a fitted effect of over 55% in size
Summary of the method: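 HepG2 cells (600/well) were dispensed with RealTime-Glo reagents, incubated 5 h at 37 °C, then treated with compounds in DMSO for up to 40 h. Nonlytic NanoLuc luminescence reflecting viable cells was read at each stated time point.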

[5] = A CellTox Green Cytotoxicity Assay to monitor cytotoxicity in HEK293 cells - 40 hour (AID 1224871); note: nearly all actives have a fitted effect of over 45% in size; note: potency is the fitted concentration of half-maximal effect
Summary of the method: as §2

[6] = qHTS RealTime-Glo MT Cell Viability Assay in HEK293 cells - 16 hour (AID 1224872); note: nearly all actives have a fitted effect of over 50% in size; note: potency is the fitted concentration of half-maximal effect
Summary of the method: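 HEK293 cells seeded with NanoLuc/prosubstrate reagent, rested 5 h at 37 C, then dosed and kept at 37 C up to 40 h. Nonlytic real-time luminescence from viable cells read at 0, 8, 16, 24, 32 and 40 h.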

[7] = qHTS RealTime-Glo MT Cell Viability Assay in HEK293 cells - 40 hour (AID 1224874); settings: RealTime-Glo luminescence; max response: active compounds read low; note: nearly all actives have a fitted effect of over 50% in size; note: potency is the fitted concentration of half-maximal effect
Summary of the method: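 Luminescence readout at each listed time point; HEK293, 600 cells/well, RealTime-Glo MT reagent added with cells; compounds pinned (23 nL in DMSO) after 5 h at 37 C; continuous culture at 37 C.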

[8] = A CellTox Green Cytotoxicity Assay to monitor cytotoxicity in HepG2 cells - 16 hour (AID 1224876); note: nearly all actives have a fitted effect of over 45% in size; note: potency is the fitted concentration of half-maximal effect
Summary of the method: (§3)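 HepG2, 600 cells/well premixed w/ CellTox Green; 5 h settle, 37 C/5% CO2; pintool cpd add (DMSO); 37 C, 40 h; fluorescence read at 0, 8, 16, 24, 32, 40 h.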

[9] = A CellTox Green Cytotoxicity Assay to monitor cytotoxicity in HepG2 cells - 24 hour (AID 1224878); note: nearly all actives have a fitted effect of over 45% in size; note: potency is the fitted concentration of half-maximal effect
Summary of the method: as §3

[10] = A CellTox Green Cytotoxicity Assay to monitor cytotoxicity in HepG2 cells - 40 hour (AID 1224879); note: nearly all actives have a fitted effect of over 40% in size; note: potency is the fitted concentration of half-maximal effect
Summary of the method: as §3

Structure (SMILES)	Potency [1]	Potency [2]	Potency [3]	Potency [4]	Potency [5]	Potency [6]	max response [7]	Potency [8]	Potency [9]	Potency [10]	Potency [7]
CCCCN1CCCC1C(=O)Nc1c(C)cc(C)cc1C (stereo unspecified)	inactive	inactive	15.1 µM (active)	inactive							
Nc1nnc(-c2ccc([N+](=O)[O-])o2)o1		inactive	inactive		inactive	inactive	-27%	inactive	inactive		
COc1ccc(OC(=O)N(CC(=O)O)Cc2ccc(OCCc3nc(-c4ccccc4)oc3C)cc2)cc1		inactive	inactive	inactive	inactive	inactive	-9.99%	inactive	inactive	inactive	
Oc1cccc(O)c1O		inactive	inactive	inactive	inactive	inactive	1.23%	inactive	inactive	inactive	
c1ccc2c(c1)CCc1ccccc1N2		inactive	inactive	inactive	49.2 µM (active)	inactive	-22.1% and -5.28%	inactive	inactive	inactive	
C/C=C(/C(=C/C)c1ccc(O)cc1)c1ccc(O)cc1	inactive	inactive	inactive	inactive		inactive		15.1 µM (active)	16.9 µM (active)	19 µM (active)	
CCOC(=O)c1ccc(I)cc1	inactive	inactive	35 µM (active)	inactive			-24.8%	inactive	inactive	inactive	
CCCCC(CC)COP(=O)(O)O (stereo unspecified)	inactive	inactive		inactive		inactive		inactive	inactive	inactive	
C[C@@H](O[C@H]1OCCN(Cc2n[nH]c(=O)[nH]2)[C@H]1c1ccc(F)cc1)c1cc(C(F)(F)F)cc(C(F)(F)F)c1	21.3 µM (active)					19 µM (active)		16.9 µM (active)	15.1 µM (active)	16.9 µM (active)	16.9 µM (active)
C=C1CCC2CC1C2(C)C (stereo unspecified)		inactive	inactive	inactive	inactive	inactive	0.0757%	inactive	inactive	inactive	
Cc1cc(O)c(C)c(C)c1O	inactive	inactive		inactive				inactive	inactive	inactive	
Cc1cccc(O)c1N		inactive	inactive	inactive	inactive	inactive		inactive	inactive	inactive	
CCOc1ccc(Cc2nccc3cc(OCC)c(OCC)cc23)cc1OCC		12 µM (active)	inactive		inactive	9.52 µM (active)		inactive	inactive	7.56 µM (active)	
CN(C(=O)CN(CCO)CC(=O)N(C)C(C)(C)Cc1ccccc1)C(C)(C)Cc1ccccc1								23.9 µM (active)	23.9 µM (active)	23.9 µM (active)	19 µM (active)
C=C(C)C(=O)OCCOCCOC(=O)C(=C)C		inactive	inactive	inactive	inactive	inactive		inactive	inactive	inactive	
C=C(C)CCCC(C)CCO (stereo unspecified)		inactive	inactive	inactive	inactive	inactive		inactive	inactive	inactive	
O=c1cc(-c2ccccc2)oc2ccc3ccccc3c12		inactive	inactive	inactive		inactive	-4.42%	24.5 µM (active)	24.5 µM (active)	17.4 µM (active)	
C[C@@H]1CC(=O)NN=C1c1ccc(NN=C(C#N)C#N)cc1		inactive	inactive		inactive			inactive	inactive	15.1 µM (active) and 13.4 µM (active)	
c1csc(SSc2cccs2)c1			inactive					inactive		54.9 µM (active)	
O=c1cc(-c2ccccc2)oc2cc(O)cc(O)c12		inactive	inactive		inactive			inactive			
C[C@@H](CN(C)C)CN1c2ccccc2Sc2ccccc21		inactive	inactive		16.9 µM (active)			23.9 µM (active)	26.8 µM (active)	26.8 µM (active)	23.9 µM (active)
COC(=O)CCS		inactive	inactive	inactive	inactive	inactive		inactive	inactive	inactive	
CCCC(C(=O)OCCN(CC)CC)(c1ccccc1)c1ccccc1		inactive		inactive							21.3 µM (active)
c1cc(N(CC2CO2)CC2CO2)ccc1Cc1ccc(N(CC2CO2)CC2CO2)cc1 (stereo unspecified)			inactive		49 µM (active)	43.6 µM (active)		inactive			24.5 µM (active)
CN1C(=O)N(c2ccccc2Br)Cc2cnc(Nc3ccc4c(c3)OCC(CO)O4)nc21 (stereo unspecified)			inactive		inactive	6.92 µM (active)		inactive			4.36 µM (active)
CCOC(=O)C1=C(C)NC(C)=C(C(=O)OC)C1c1cccc(Cl)c1Cl (stereo unspecified)		19 µM (active)	inactive		inactive			inactive	inactive	inactive	
COC(=O)C1=C(C)NC(C)=C(C(=O)O[C@@H]2CCCN(Cc3ccccc3)C2)[C@@H]1c1cccc([N+](=O)[O-])c1		inactive	inactive				-29.2%	inactive	inactive	inactive	
CCCCCCC(C)(C)C(=O)O		inactive	inactive	inactive	inactive	inactive		inactive	inactive	inactive	
